Laboratory results from PubChem BioAssay (NCI).
This is part of a sample that, as a whole, favours compounds with a hit. Of some 79,000 tested, about 15% had one in any assay. Calls of active or inactive are those of the source. No stated cut-off is given here; in the data, active means growth inhibition above about 70%; inactive means the rest.

Key:
[1] = NCI Yeast Anticancer Drug Screen. Data for the mec2-1 strain (AID 157); settings: S. cerevisiae mec2-1 strain, active compounds read high
Procedure, shortened: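 Test agents were screened against the mec2-1 yeast strain, with defined DNA repair or cell cycle alteration. Growth was scored as inhibition against vehicle-only controls.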

[2] = NCI Yeast Anticancer Drug Screen. Data for the rad14 strain (AID 159);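 further: 0% = growth of vehicle-treated control cultures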; settings: S. cerevisiae rad14 strain growth inhibition, active compounds read high
Procedure, shortened: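 DNA repair-defective yeast, compound-exposed; % growth inhibition derived by comparison with vehicle-treated controls.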

[3] = NCI Yeast Anticancer Drug Screen. Data for the sgs1 mgt1 strain (AID 161);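 further: 0% = growth of cultures given vehicle only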; settings: S. cerevisiae sgs1 mgt1 strain, active compounds read high
Procedure, shortened: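 Genetically altered yeast, compound exposure, growth inhibition relative to vehicle.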

[4] = NCI Yeast Anticancer Drug Screen. Data for the CLN2oe strain (AID 163);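 further: 0% = growth of vehicle-only control cultures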; settings: S. cerevisiae CLN2oe strain, active compounds read high
Procedure, shortened: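 Here, growth inhibition in a cell-cycle-altered yeast strain after compound exposure was quantified against vehicle control growth.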

[5] = NCI Yeast Anticancer Drug Screen. Data for the cln2 rad14 strain (AID 165);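 further: 0% = growth equal to vehicle treated cultures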; settings: S. cerevisiae cln2 rad14 strain, active compounds read high
Procedure, shortened: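 Growth of compound-exposed yeast (cln2 rad14 genotype) measured and expressed as inhibition relative to vehicle.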

[6] = NCI Yeast Anticancer Drug Screen. Data for the bub3 strain (AID 167); settings: S. cerevisiae bub3 mutant strain, active compounds read high
Procedure, shortened: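 In this screen, a yeast mutant lacking normal mitotic checkpoint function is challenged with compound. Relative growth versus vehicle gives the inhibition value.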

[7] = NCI Yeast Anticancer Drug Screen. Data for the wt2 strain (AID 169);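 further: 0% = growth of vehicle-treated yeast cultures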; settings: S. cerevisiae wt2 strain growth inhibition, active compounds read high
Procedure, shortened: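 Genetically defined yeast strains from a DNA-repair/cell-cycle panel were used. Compound-exposed yeast growth was measured, and the inhibition was calculated relative to vehicle treatment.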

[8] = NCI Yeast Anticancer Drug Screen. Data for the mlh1 strain (AID 171);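 further: 0% = growth of vehicle-treated control cultures of the same strain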; settings: S. cerevisiae mlh1 strain growth inhibition, active compounds read high
Procedure, shortened: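 Here the genetically defined yeast mutant is grown with each compound, and the extent to which its growth falls below that of vehicle-exposed cells is reported.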

[9] = NCI Yeast Anticancer Drug Screen. Data for the sgs1 strain (AID 173);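 further: 0% = growth of vehicle-only control cultures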; settings: S. cerevisiae sgs1 mutant, active compounds read high
Procedure, shortened: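 Relative growth inhibition, referenced to vehicle, was determined in a yeast strain with a defined alteration affecting DNA damage repair or cell cycle control after compound exposure.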

[10] = NCI Yeast Anticancer Drug Screen. Data for the mlh1 rad18 strain (AID 175); settings: S. cerevisiae mlh1 rad18 strain growth inhibition, active compounds read high
Procedure, shortened: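 In this whole-cell yeast screen, a strain with altered DNA damage repair is challenged with compound, and its growth is measured against matched vehicle-treated controls.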

[11] = NCI Yeast Anticancer Drug Screen. Data for the rad18 strain (AID 177); settings: S. cerevisiae rad18 mutant growth inhibition, active compounds read high
Procedure, shortened: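 Screen uses a yeast strain with a defined lesion in DNA damage repair; compound effect is read as loss of growth compared to untreated vehicle cultures.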

[12] = NCI Yeast Anticancer Drug Screen. Data for the rad52 strain (AID 147);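 further: 0% = growth of vehicle-treated control cultures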; settings: S. cerevisiae rad52 mutant growth inhibition, active compounds read high
Procedure, shortened: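 Measured: yeast growth inhibition. System: strain with a defined DNA damage repair alteration. Reference: vehicle-treated control cultures.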

[13] = NCI Yeast Anticancer Drug Screen. Data for the wt1 strain (AID 149);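 further: 0% = growth of vehicle-treated wt1 cultures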; settings: S. cerevisiae wt1 strain (SPY 50644) growth inhibition, active compounds read high
Procedure, shortened: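 wt1 strain grown with compound or vehicle; inhibition taken from the growth difference.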

[14] = NCI Yeast Anticancer Drug Screen. Data for the rad50EPP+ strain (AID 151);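 further: 0% = growth of vehicle-treated control cultures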; settings: S. cerevisiae rad50 mutant strain, active compounds read high
Procedure, shortened: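 One strain with a rad50 alteration (rad50EPP+) was compound-treated, its growth then compared to that of vehicle controls.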

[15] = NCI Yeast Anticancer Drug Screen. Data for the rad50 strain (AID 155);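 further: 0% = growth of vehicle-only cultures of the same strain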; settings: S. cerevisiae rad50 strain growth inhibition, active compounds read high
Procedure, shortened: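 DNA repair mutant yeast, compound exposure, growth read-out; inhibition is taken relative to vehicle.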

[16] = at 5.0 µM (retest, dose inferred, filed as 0.5)
[17] = at 50.0 µM (retest, dose inferred, filed as 5.0)

Measured: growth inhibition

Nc1cc(F)cc2c1-c1ccc(F)cc1C2
inactive: [2]; at 1.2 µM 4% | [2]; at 3.7 µM 5% | [2]; at 11.0 µM 9% | [2]; at 33.0 µM 27% | [3]; [16] -5% | [3]; [17] 7% | [4]; at 1.2 µM -10% | [4]; at 3.7 µM -9% | [4]; at 11.0 µM -1% | [4]; at 33.0 µM 7% | [5]; [16] 0% | [5]; [17] 40% | [6]; at 1.2 µM -1% | [6]; at 3.7 µM -2% | [6]; [16] 3% | [6]; at 11.0 µM -2% | [6]; at 33.0 µM 16% | [6]; [17] 27% | [7]; at 1.2 µM -3% | [7]; at 3.7 µM 5% | [7]; at 11.0 µM -3% | [7]; at 33.0 µM 15% | [8]; at 1.2 µM -4% | [8]; at 3.7 µM -3% | [8]; at 11.0 µM -3% | [8]; at 33.0 µM 14% | [9]; at 1.2 µM -3% | [9]; at 3.7 µM 0% | [9]; at 11.0 µM 6% | [9]; at 33.0 µM 46% | [10]; [16] -1% | [10]; [17] 61% | [11]; at 1.2 µM -1% | [11]; at 3.7 µM 4% | [11]; at 11.0 µM 7% | [11]; at 33.0 µM 49%
active: [1]; at 100.0 µM 91% | [2]; at 100.0 µM 94% | [3]; at 50.0 µM 77% | [4]; at 100.0 µM 72% | [5]; at 50.0 µM 78.5% | [6]; at 50.0 µM 78.5% | [6]; at 100.0 µM 91% | [7]; at 100.0 µM 89% | [8]; at 100.0 µM 92% | [9]; at 100.0 µM 93% | [10]; at 50.0 µM 87.7% | [11]; at 100.0 µM 94%

c1ccc(N2N=C3N(c4ccccc4)C2N3c2ccccc2)cc1
inactive: [12]; at 1.2 µM -19% | [12]; at 3.7 µM -14% | [12]; at 11.0 µM 4% | [12]; at 33.0 µM 57% | [13]; at 1.2 µM -46% | [13]; at 3.7 µM -41% | [13]; at 11.0 µM -16% | [13]; at 33.0 µM 34% | [14]; at 1.2 µM -13% | [14]; at 3.7 µM -8% | [14]; at 11.0 µM -5% | [14]; at 33.0 µM 6% | [14]; at 100.0 µM 1% | [15]; at 1.2 µM 1% | [15]; at 3.7 µM 7% | [15]; [16] 43% | [15]; at 11.0 µM 26% | [1]; at 1.2 µM -19% | [1]; at 3.7 µM -22% | [1]; [16] 35% | [1]; at 11.0 µM 3% | [1]; at 33.0 µM 44% | [1]; at 50.0 µM 69.2% | [2]; at 1.2 µM -33% | [2]; at 3.7 µM -36% | [2]; at 11.0 µM -20% | [2]; at 33.0 µM 20% | [3]; [16] -16% | [3]; [17] 57% | [4]; at 1.2 µM -12% | [4]; at 3.7 µM -7% | [4]; at 11.0 µM -10% | [4]; at 33.0 µM 51% | [5]; [16] 28% | [5]; at 50.0 µM 59.5% | [6]; at 1.2 µM -6% | [6]; at 3.7 µM -1% | [6]; [16] 28% | [6]; at 11.0 µM 29% | [7]; at 1.2 µM -17% | [7]; at 3.7 µM -7% | [7]; at 11.0 µM 1% | [7]; at 33.0 µM 44% | [8]; at 1.2 µM -28% | [8]; at 3.7 µM -22% | [8]; at 11.0 µM -7% | [8]; at 33.0 µM 37% | [9]; at 1.2 µM 2% | [9]; at 3.7 µM -29% | [9]; at 11.0 µM 2% | [9]; at 33.0 µM 41% | [10]; [16] 38% | [11]; at 1.2 µM 12% | [11]; at 3.7 µM 10% | [11]; at 11.0 µM -3% | [11]; at 33.0 µM 60%
active: [12]; at 100.0 µM 93% | [13]; at 100.0 µM 93% | [15]; at 33.0 µM 70% | [15]; [17] 97% | [15]; at 50.0 µM 81% | [15]; at 100.0 µM 92% | [1]; [17] 98% | [1]; at 100.0 µM 93% | [2]; at 100.0 µM 92% | [3]; at 50.0 µM 81% | [4]; at 100.0 µM 92% | [5]; [17] 75% | [6]; at 33.0 µM 80% | [6]; [17] 81% | [6]; at 50.0 µM 82.5% | [6]; at 100.0 µM 92% | [7]; at 100.0 µM 94% | [8]; at 100.0 µM 93% | [9]; at 100.0 µM 93% | [10]; [17] 99% | [10]; at 50.0 µM 77.5% | [11]; at 100.0 µM 94%
